Test results published in PubChem BioAssay (Tox21).
Where “and” joins values, the source holds several entries; their conditions need not be identical. Identical values can stand only once. Records with an inconclusive call do not appear. Calls of active or inactive are those of the source. Calls come from the whole dose curve; as a rule, active = well fitted curve in the direction sought with a large enough effect in the repeat runs; inconclusive = weak or mixed curves; inactive = no such curve, though single readings can be large; an effect the other way counts as inactive or inconclusive.

Experiment: A CellTox Green Cytotoxicity Assay to monitor cytotoxicity in HepG2 cells - 16 hour (AID 1224876); note: nearly all actives have a fitted effect of over 45% in size
Conditions: CellTox Green fluorescence; series mostly up to 76.8 µM; cytotoxicity increase: at the top concentration
Procedure, shortened: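 HepG2 cells, 600/well, preincubated 5 h with CellTox Green dye, then exposed to Tox21 compounds in DMSO at 37 C for up to 40 h. Dead-cell DNA fluorescence read at the indicated time point.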
% is set by controls: 0 for no effect and ±100 for the full control effect.

| SMILES | cytotoxicity increase | Potency |
| --- | --- | --- |
| CCOC(C(=O)OCCN(C)C)(c1ccccc1)c1ccccc1 | 2.98% [at 35.3 µM] (inactive) |  |
| CC1(C)CC(=O)CC(C)(C)N1[O] | -7.31% (inactive) |  |
| CCC[N+](CCC)(CCC)CCC | -6.27% (inactive) |  |
| Nc1cc(Cl)cc(C(=O)O)c1Cl |  | inactive |
| C[C@H]1[C@@H]2Cc3ccc(O)cc3[C@@]1(C)CCN2C | -11.3% [at 200 µM] (inactive) |  |
| CCCCCCCCCCCCN(C)C | 19.2% (inactive) |  |
| CC(C)(C)NCC(O)c1ccccc1Cl (configuration not stated) | -0.487% [at 35.3 µM] (inactive) |  |
| COc1cc(C[C@@H](C)N)c(OC)cc1Br | 5.01% (inactive) |  |
| CCCCNC(=O)OCC#CI | 3.54% (inactive) |  |
| CC(C)CCCCCCCOC(=O)c1ccccc1C(=O)OCCCCCCCC(C)C | -0.977% (inactive) |  |
| C1CS1 | 7.65% (inactive) |  |

Experiment: qHTS RealTime-Glo MT Cell Viability Assay in HepG2 cells - 32 hour (AID 1224877); note: nearly all actives have a fitted effect of over 55% in size; note: potency is the fitted concentration of half-maximal effect
Conditions: RealTime-Glo luminescence; series mostly up to 76.8 µM; activity change, negative = cytotoxic: at the top concentration
Procedure, shortened: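 Viability was tracked continuously by NanoLuc luminescence from prosubstrate reduced by living HepG2 cells, at successive time points over 40 h of compound exposure. Cells with reagent were preincubated 5 h at 37 °C before compound addition.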

| SMILES | activity change, negative = cytotoxic | Potency |
| --- | --- | --- |
| CCCCCl | 5.62% (inactive) |  |
| O=C(Cc1ccccc1)OCCc1ccccc1 | -0.377% (inactive) |  |
| N#CC(C#N)=C(C#N)C#N | -6.7% (inactive) |  |
| CCCC(C)(COC(N)=O)COC(=O)NC(C)C (configuration not stated) |  | inactive |
| CCOP(=S)(S)OCC | 0.789% (inactive) |  |
| C=CCc1ccccc1O | 1.26% (inactive) |  |
| O=S(=O)(c1ccccc1)c1ccccc1 | -1.06% (inactive) |  |
| Nc1c(Br)cc(Br)c2c1C(=O)c1ccccc1C2=O | 5.09% [at 15.8 µM] (inactive) |  |
| COc1cc(CC(C)N)c(OC)cc1Br (configuration not stated) | -20% (inactive) |  |
| O=C(O)c1ccc(=O)[nH]c1 | 3.6% [at 35.3 µM] (inactive) |  |
| CCNC(=O)NC(=O)/C(C#N)=N/OC | 6.39% (inactive) |  |
| C=CCOCC1CO1 (configuration not stated) | 0.844% (inactive) |  |
| CCCSP(=S)(OCC)Oc1ccc(SC)cc1 (configuration not stated) | -11.7% (inactive) |  |
| CCOP(=S)(OCC)Oc1ccc(S(C)=O)cc1 (configuration not stated) | 4.59% (inactive) |  |
| C=C(C)C(=O)OCCCCOC(=O)C(=C)C | 2.58% (inactive) |  |
| C=C(Cl)Cl | 1.42% (inactive) |  |

| SMILES | activity change, negative = cytotoxic | Potency |
| --- | --- | --- |
| Clc1ccc(Cl)c(Cl)c1 |  | inactive |
| NNCCO | -1.41% (inactive) |  |
| O=C(N[C@H]1CN2CCC1CC2)c1ccc2c(c1)OCCO2 | 0.317% (inactive) |  |
| c1ccc2c(c1)sc1ccccc12 |  | inactive |
| N#CC1(N=NC2(C#N)CCCCC2)CCCCC1 | -3.19% (inactive) |  |
| CCOC(C(=O)OCCN(C)C)(c1ccccc1)c1ccccc1 | -8.67% [at 35.3 µM] (inactive) |  |
| CC1(C)CC(=O)CC(C)(C)N1[O] | 1.22% (inactive) |  |
| CCC[N+](CCC)(CCC)CCC | 1.89% (inactive) |  |
| Nc1cc(Cl)cc(C(=O)O)c1Cl |  | inactive |
| C[C@H]1[C@@H]2Cc3ccc(O)cc3[C@@]1(C)CCN2C | -2.71% [at 200 µM] (inactive) |  |
| CC(C)(C)NCC(O)c1ccccc1Cl (configuration not stated) | -0.81% [at 35.3 µM] (inactive) |  |
| COc1cc(C[C@@H](C)N)c(OC)cc1Br | -8.46% (inactive) |  |
| CCCCNC(=O)OCC#CI |  | 6.14 µM (active) and 2.75 µM (active) |
| CC(C)CCCCCCCOC(=O)c1ccccc1C(=O)OCCCCCCCC(C)C | 20% (inactive) |  |
| C1CS1 | -1.33% (inactive) |  |
